{
  "source": "PubChem BioAssay (NCATS)",
  "note": "Several values for one entry are separate records, joined by “and”; a condition that tells them apart may be missing. Identical values can stand only once. Results filed as inconclusive are left out. The source holds several records for some structures; these can differ, active in one and inactive in another. Activity calls are given as the source filed them. Calls follow the shape of the dose curve; as a rule, active = well fitted inhibition curve with a large enough effect; inconclusive = small, poorly fitted or top-dose-only effect; inactive = no such curve, though single readings can be large or run the other way. % is scaled to controls: 0 for no effect and ±100 for the full control effect; potency is read from the fitted curve at half-maximal effect.",
  "data": [
    {"test": "Primary qHTS for inhibitors of nuclear receptor binding SET domain protein 2 (NSD2) in an RCH-ACV wild type WT cells (2C) (AID 1645877); also: nearly all actives have a fitted effect of over 70% in size", "conditions": "RCH-ACV NSD2 WT (2C) viability, CellTiter-Glo, 72 h; series mostly up to 44.9 µM; activity change, negative = cell killing: at the top concentration", "excerpt": "Assay Provider: Jonathan D. Licht, MD\nUniversity of Florida College of Medicine, Gainesville, FL\nMutations in epigenetic regulators are common in relapsed pediatric acute lymphoblastic leukemia (ALL). Here, we uncovered the mechanism underlying the relapse of ALL driven by an activating mutation of the NSD2 histone methyltransferase (p.E1099K). […] Correction of this mutation restored glucocorticoid sensitivity. The transcriptional response to glucocorticoids was blocked in NSD2 mutant cells due to depressed glucocorticoid receptor (GR) levels and the failure of glucocorticoids to autoactivate GR expression. […] Pre-treatment of NSD2 p.E1099K cell lines and PDX samples with PRC2 inhibitors reversed glucocorticoid resistance in vitro and in vivo.\nHigh-throughput drug screening of isogenic RCH-ACV cell lines was performed at the National Center for Advancing Translational Science (NCATS), National Institutes of Health as previously described (1). Briefly, isogenic RCH-ACV NSD2 p.E1099K mutant (9B) and WT cells (2C) were plated at 500 cells/well in a 1536-well plate with a 72-hour incubation with compounds prior to addition of CellTiter-Glo to assess cell viability. NCATS libraries screened include: NPC, MIPE 5.0, Kinase and NPACT. To determine compound activity in the qHTS assay, the concentration-response data for each sample was plotted and modeled by a four-parameter logistic fit yielding IC50 and efficacy (maximal response) values. The area under the curve (AUC) of the dose-response curve ensures both efficacy (magnitude of cell killing) and potency (concentration that elicits cell killing) are accounted for in the analysis of activity.\n1. Tobie D Lee, Olivia W Lee, Kyle R Brimacombe, Lu Chen, Rajarshi Guha, Sabrina Lusvarghi, Bethilehem G Tebase, Carleen Klumpp-Thomas, Robert W Robey, Suresh V Ambudkar, Min Shen, Michael M Gottesman, Matthew D Hall. A High-Throughput Screen of a Library of Therapeutics Identifies Cytotoxic Substrates of P-glycoprotein. Mol Pharmacol. 2019, Nov;96(5):629-640.", "values": [
      {"molecule": "CCOC(=O)c1c(CSc2ccccc2)n(C)c2cc(Br)c(O)c(CN(C)C)c12", "Potency": "20.9 µM (active)"},
      {"molecule": "CCn1c(-c2nonc2N)nc2cncc(CNC3CCNCC3)c21", "Potency": "11.5 µM (active)"},
      {"molecule": "CC(C)(F)C[C@H](N[C@@H](c1ccc(-c2ccc(S(C)(=O)=O)cc2)cc1)C(F)(F)F)C(=O)NC1(C#N)CC1", "activity change, negative = cell killing": "-2.15% (inactive)"},
      {"molecule": "O=C(c1ccc(C(=O)N2CCC(N3CCCC3)CC2)c(Nc2ccccc2)c1)N1CCC(N2CCCC2)CC1", "Potency": "inactive"},
      {"molecule": "CN1CCN(c2ncc(-c3cc(Cl)cc(Cl)c3Cl)c(N)n2)CC1", "Potency": "18.6 µM (active)"},
      {"molecule": "CC[C@@H]([C@H](C)O)n1ncn(-c2ccc(N3CCN(c4ccc(OCC5CO[C@@](Cn6cncn6)(c6ccc(F)cc6F)C5)cc4)CC3)cc2)c1=O", "note": "(stereo not given in full)", "activity change, negative = cell killing": "-3.33% (inactive)"},
      {"molecule": "O=c1cc(-c2ccc(O)c(O)c2)oc2cc(O)cc(O)c12", "Potency": "9.34 µM (active)"},
      {"molecule": "CCc1cccc(CC)c1NC(=O)N1Cc2[nH]nc(NC(=O)c3ccc(N4CCN(C)CC4)cc3)c2C1", "Potency": "409 nM (active) and 468 nM (active)"},
      {"molecule": "COc1c(C)cnc(Cn2cnc3c(Cl)nc(N)nc32)c1C", "Potency": "0.263 µM (active)"},
      {"molecule": "N[C@@H](CC(=O)N1CCn2c(nnc2C(F)(F)F)C1)Cc1cc(F)c(F)cc1F", "activity change, negative = cell killing": "7.38% (inactive)"},
      {"molecule": "O=C(NCCCCN1CCOCC1)c1cc2ccccc2o1", "activity change, negative = cell killing": "-8.7% (inactive)"},
      {"molecule": "COc1cc([C@@H]2c3cc4c(cc3[C@@H](O[C@@H]3O[C@@H]5CO[C@@H](C)O[C@@H]5[C@H](O)[C@@H]3O)[C@H]3COC(=O)[C@H]23)OCO4)cc(OC)c1O", "Potency": "0.235 µM (active)"},
      {"molecule": "CCc1cc(-c2n[nH]c(C)c2-c2ccc3c(c2)OCCO3)c(O)cc1O", "Potency": "7.42 µM (active)"},
      {"molecule": "Cc1ccc2c(=O)c3cccc(CC(=O)O)c3oc2c1C", "outcome": "inactive"},
      {"molecule": "CN(C(Cc1ccc(OS(=O)(=O)c2cccc3cnccc23)cc1)C(=O)N1CCN(c2ccccc2)CC1)S(=O)(=O)c1cccc2cnccc12", "note": "(stereo not given)", "Potency": "6.51 µM (active)"},
      {"molecule": "CC(C)[C@H](O)C(=O)N[C@@H](C)C(=O)N[C@@H]1C(=O)N(C)CCc2ccccc21", "activity change, negative = cell killing": "1.02% (inactive)"},
      {"molecule": "Nc1ncnc2c1c(-c1cccc(OCc3ccccc3)c1)cn2C1CC(CN2CCC2)C1", "note": "(stereo not given)", "Potency": "2.9 µM (active)"},
      {"molecule": "CNC(=O)c1ccc2c(C(=Nc3cccc(CN(C)C)c3)c3ccccc3)c(O)[nH]c2c1", "Potency": "16.6 µM (active)"},
      {"molecule": "CCCCCCCCCCCCCC(=O)N[C@H](CO)[C@H](O)c1ccc([N+](=O)[O-])cc1", "outcome": "inactive"},
      {"molecule": "O=C1CN2Cc3c(ccc(Cl)c3Cl)N=C2N1", "activity change, negative = cell killing": "-6.18% (inactive)"},
      {"molecule": "C#CCN(C)CC1=Cc2ccccc2Oc2ccccc21", "activity change, negative = cell killing": "-7.04% (inactive)"},
      {"molecule": "O=C(O)CCC=CCC[C@@H]1[C@H](N2CCCCC2)[C@@H](O)C[C@@H]1OCc1ccc(-c2ccccc2)cc1", "activity change, negative = cell killing": "-17.1% (inactive)"},
      {"molecule": "OC(c1cc(C(F)(F)F)nc2c(C(F)(F)F)cccc12)C1CCCCN1", "note": "(stereo not given)", "Potency": "13.2 µM (active)"},
      {"molecule": "CC(NCCc1ccc(O)cc1)C(O)c1ccc(O)cc1", "note": "(stereo not given)", "activity change, negative = cell killing": "0.279% (inactive)"},
      {"molecule": "Cc1cccc(-c2[nH]c(C(C)(C)C)nc2-c2ccc3c(c2)OCO3)n1", "Potency": "4.11 µM (active) and 4.17 µM (active)"},
      {"molecule": "COc1cc2nccc(Oc3ccc(NC(=O)Nc4cc(C)on4)c(Cl)c3)c2cc1OC", "Potency": "728 nM (active) and 4.17 µM (active)"},
      {"molecule": "O=C1NC(=O)C(c2cnc3ccccn23)=C1c1cn2c3c(cccc13)CN(C(=O)N1CCOCC1)CC2", "Potency": "0.0148 µM (active)"},
      {"molecule": "CN1CC(=O)NC1=NC(=O)Nc1cccc(Cl)c1", "activity change, negative = cell killing": "7.08% (inactive)"},
      {"molecule": "Cc1cccc2c1CC[C@H](CN1CCC(c3c(Cl)cccc3Cl)CC1)C[C@@H]2O", "Potency": "7.28 µM (active)"},
      {"molecule": "O=C(Nc1ccc(OC(F)(F)F)cc1)c1sccc1NCc1ccnc2ccccc12", "Potency": "18.6 µM (active)"},
      {"molecule": "Cc1ccccc1-n1c(Cn2nc(-c3cccc(O)c3)c3c(N)ncnc32)nc2cccc(C)c2c1=O", "Potency": "0.728 µM (active)"},
      {"molecule": "Nc1ncnc2c1ncn2[C@@H]1O[C@H](CO)[C@@H](O)[C@@H]1O", "Potency": "16.6 µM (active)"},
      {"molecule": "NC1(C(=O)N[C@@H](CCO)c2ccc(Cl)cc2)CCN(c2ncnc3[nH]ccc23)CC1", "Potency": "2.35 µM (active)"},
      {"molecule": "O=C(O)CCNc1cc(N2CCc3ccccc3CC2)nc(-c2ccccn2)n1", "Potency": "inactive"},
      {"molecule": "O[C@@H](COc1cccc2ncccc12)CN1CCN(C2c3ccccc3[C@@H]3[C@H](c4ccccc42)C3(F)F)CC1", "note": "(stereo not given in full)", "Potency": "10.6 µM (active)"},
      {"molecule": "Cc1cnc(Nc2cccc(CN3CCOCC3)c2)nc1Nc1cccc(S(=O)(=O)NC(C)(C)C)c1", "Potency": "0.515 µM (active)"},
      {"molecule": "C[C@@]1(C(=O)Nc2ccc(F)nc2)CCCN1c1nc(Nc2cc(C3CC3)[nH]n2)c2cccn2n1", "Potency": "2.63 µM (active)"},
      {"molecule": "O=C(Nc1ncc(SCCN2CCCC2)s1)[C@]1(c2ccc(S(=O)(=O)C3CC3)cc2)C[C@@H]1C1CCCCC1", "Potency": "14.6 µM (active)"},
      {"molecule": "NC(=O)c1noc([C@H](CCCC2CCCCC2)CC(=O)NO)n1", "Potency": "1.66 µM (active)"},
      {"molecule": "Cc1csc(-c2nnc(Nc3ccc(Oc4ncccc4-c4ccnc(N)n4)cc3)c3ccccc23)c1", "Potency": "inactive and 3 nM (active)"}
    ]}
  ]
}
